# PMC7862700, “An all-to-all approach to the identification of sequence-specific readers for epigenetic DNA modifications on cytosine”
# What was measured:
# Experiment in all cases: DAPPL (digital affinity profiling via proximity ligation, sequencing); 10 mM Tris-HCl pH 7.5, 50 mM NaCl, 1 mM DTT, 4% glycerol, room temperature, 30 min; GST-TFs on glutathione beads, 16-mer random dsDNA library, 0.1% formaldehyde crosslink after washing; high values mean tight binding
# Conditions in all cases: protein: recombinant; tags: N-terminal GST; dsDNA, one strand shown
# [1] = molecular target: T1, ELK1 (Homo sapiens, UniProt P19419 1-428)
# T1 sequence: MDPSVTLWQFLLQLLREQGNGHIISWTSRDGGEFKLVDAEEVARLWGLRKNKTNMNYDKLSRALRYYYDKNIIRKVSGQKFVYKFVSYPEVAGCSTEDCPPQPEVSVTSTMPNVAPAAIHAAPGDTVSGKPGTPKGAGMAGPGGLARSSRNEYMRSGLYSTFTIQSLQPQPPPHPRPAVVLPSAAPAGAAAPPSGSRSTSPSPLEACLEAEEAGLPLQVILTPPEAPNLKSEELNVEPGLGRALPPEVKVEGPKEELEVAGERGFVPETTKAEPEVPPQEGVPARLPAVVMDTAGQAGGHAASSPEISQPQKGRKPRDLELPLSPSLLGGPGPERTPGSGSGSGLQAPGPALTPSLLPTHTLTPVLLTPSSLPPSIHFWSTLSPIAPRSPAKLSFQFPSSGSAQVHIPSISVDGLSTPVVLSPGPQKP
# Method in brief: (§1)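 Human transcription factors were made in yeast as GST fusions, captured on glutathione beads and barcoded with DNA. With a tag-only sample included, the pool was incubated with 200 nmole of a random double-stranded 16-mer DNA library in Tris/NaCl/DTT/glycerol buffer at room temperature for 30 min, then crosslinked with 0.1% formaldehyde after washing, ligated by proximity, amplified and sequenced. For binding signal, each hexamer's read frequency for a factor is divided by its frequency for the tag-only sample.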
# [2] = molecular target: T2, GABPA (Homo sapiens, UniProt Q06546 1-454)
# T2 sequence: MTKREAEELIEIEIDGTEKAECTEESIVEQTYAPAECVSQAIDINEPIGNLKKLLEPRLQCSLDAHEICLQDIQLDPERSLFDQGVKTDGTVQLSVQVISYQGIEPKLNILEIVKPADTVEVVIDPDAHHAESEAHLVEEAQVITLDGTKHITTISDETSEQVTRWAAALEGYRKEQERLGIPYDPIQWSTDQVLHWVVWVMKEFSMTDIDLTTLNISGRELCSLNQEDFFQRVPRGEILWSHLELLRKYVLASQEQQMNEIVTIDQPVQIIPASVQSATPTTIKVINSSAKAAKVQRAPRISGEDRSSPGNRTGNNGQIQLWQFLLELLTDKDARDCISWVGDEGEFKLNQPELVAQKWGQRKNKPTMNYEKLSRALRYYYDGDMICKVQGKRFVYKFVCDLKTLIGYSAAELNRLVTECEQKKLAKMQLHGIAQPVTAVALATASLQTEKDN
# Method in brief: as §1
# [3] = molecular target: T3, ERG (Homo sapiens, UniProt P11308 1-479)
# T3 sequence: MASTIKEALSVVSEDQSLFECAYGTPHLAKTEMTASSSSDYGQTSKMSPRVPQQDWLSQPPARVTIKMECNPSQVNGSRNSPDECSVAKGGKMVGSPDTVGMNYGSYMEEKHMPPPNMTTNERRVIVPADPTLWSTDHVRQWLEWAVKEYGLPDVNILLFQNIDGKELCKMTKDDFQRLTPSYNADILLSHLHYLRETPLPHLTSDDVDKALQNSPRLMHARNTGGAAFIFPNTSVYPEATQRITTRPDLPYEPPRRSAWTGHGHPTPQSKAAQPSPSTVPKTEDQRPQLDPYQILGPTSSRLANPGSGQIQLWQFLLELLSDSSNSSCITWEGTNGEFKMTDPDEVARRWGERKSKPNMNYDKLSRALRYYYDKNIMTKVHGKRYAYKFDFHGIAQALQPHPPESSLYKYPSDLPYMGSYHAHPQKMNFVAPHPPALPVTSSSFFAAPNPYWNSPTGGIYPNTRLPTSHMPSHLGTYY
# Method in brief: as §1
# [4] = molecular target: ELF1 (Homo sapiens, UniProt P32519 1-619)
# Sequence of ELF1 (P32519 whole entry): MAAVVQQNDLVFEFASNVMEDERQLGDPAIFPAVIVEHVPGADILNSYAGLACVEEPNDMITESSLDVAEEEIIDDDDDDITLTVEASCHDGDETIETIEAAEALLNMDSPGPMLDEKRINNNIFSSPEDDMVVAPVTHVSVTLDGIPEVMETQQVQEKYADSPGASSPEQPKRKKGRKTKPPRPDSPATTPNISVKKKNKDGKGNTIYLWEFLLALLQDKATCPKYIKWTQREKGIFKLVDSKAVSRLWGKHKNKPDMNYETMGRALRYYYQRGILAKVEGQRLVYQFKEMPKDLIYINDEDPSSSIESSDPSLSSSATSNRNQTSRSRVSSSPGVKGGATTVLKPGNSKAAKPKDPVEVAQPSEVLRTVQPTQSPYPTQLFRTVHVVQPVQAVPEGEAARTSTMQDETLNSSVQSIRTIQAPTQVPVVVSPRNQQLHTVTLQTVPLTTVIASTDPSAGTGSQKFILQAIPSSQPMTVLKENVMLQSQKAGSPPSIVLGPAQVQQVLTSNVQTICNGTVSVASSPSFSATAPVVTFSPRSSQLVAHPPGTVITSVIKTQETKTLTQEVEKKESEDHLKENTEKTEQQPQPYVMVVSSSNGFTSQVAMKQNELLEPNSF
# Method in brief: as §1
# [5] = molecular target: T4, EHF (Homo sapiens, UniProt Q9NZC4 1-300)
# T4 sequence: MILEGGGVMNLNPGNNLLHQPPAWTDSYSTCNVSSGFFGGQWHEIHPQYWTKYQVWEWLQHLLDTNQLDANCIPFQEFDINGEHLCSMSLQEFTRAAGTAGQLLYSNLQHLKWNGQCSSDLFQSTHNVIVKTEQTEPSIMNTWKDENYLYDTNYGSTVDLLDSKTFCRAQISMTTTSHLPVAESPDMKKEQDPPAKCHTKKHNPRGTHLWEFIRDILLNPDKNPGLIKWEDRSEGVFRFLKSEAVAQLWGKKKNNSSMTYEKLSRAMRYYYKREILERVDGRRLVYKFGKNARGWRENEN
# Method in brief: as §1
# [6] = molecular target: SPIB (Homo sapiens, UniProt Q01892 1-262)
# Sequence of SPIB (Q01892 whole entry): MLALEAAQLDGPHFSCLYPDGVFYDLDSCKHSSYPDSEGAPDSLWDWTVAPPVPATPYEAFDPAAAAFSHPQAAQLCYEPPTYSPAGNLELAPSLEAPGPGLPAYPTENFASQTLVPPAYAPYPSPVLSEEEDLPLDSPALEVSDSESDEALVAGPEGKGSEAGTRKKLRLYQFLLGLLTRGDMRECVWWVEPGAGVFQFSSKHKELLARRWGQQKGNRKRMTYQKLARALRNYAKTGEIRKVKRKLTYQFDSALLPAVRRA
# Method in brief: as §1
# [7] = molecular target: T5, ELK3 (Homo sapiens, UniProt P41970 1-407)
# T5 sequence: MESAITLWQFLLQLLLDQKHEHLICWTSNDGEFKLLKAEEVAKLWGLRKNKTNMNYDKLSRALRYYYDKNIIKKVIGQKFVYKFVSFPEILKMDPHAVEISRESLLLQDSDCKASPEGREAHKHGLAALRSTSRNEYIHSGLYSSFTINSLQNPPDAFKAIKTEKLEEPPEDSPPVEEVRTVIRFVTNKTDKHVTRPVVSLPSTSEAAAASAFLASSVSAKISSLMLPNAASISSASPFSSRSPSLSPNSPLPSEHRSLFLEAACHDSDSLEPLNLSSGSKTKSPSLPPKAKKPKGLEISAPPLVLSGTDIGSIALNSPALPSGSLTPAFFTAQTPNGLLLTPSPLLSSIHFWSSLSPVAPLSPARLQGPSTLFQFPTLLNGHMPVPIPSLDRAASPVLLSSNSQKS
# Method in brief: as §1
# [8] = molecular target: T6, SPIC (Homo sapiens, UniProt Q8N5J4 1-248)
# T6 sequence: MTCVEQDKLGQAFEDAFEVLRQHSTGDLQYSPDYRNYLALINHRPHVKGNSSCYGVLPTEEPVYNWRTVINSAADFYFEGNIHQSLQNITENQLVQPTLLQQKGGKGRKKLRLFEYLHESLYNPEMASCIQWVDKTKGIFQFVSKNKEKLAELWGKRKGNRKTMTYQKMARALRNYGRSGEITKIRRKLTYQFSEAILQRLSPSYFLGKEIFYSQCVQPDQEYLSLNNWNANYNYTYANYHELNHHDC
# Method in brief: as §1
# [9] = molecular target: ELF4 (Homo sapiens, UniProt Q99607 1-663)
# Sequence of ELF4 (Q99607 whole entry): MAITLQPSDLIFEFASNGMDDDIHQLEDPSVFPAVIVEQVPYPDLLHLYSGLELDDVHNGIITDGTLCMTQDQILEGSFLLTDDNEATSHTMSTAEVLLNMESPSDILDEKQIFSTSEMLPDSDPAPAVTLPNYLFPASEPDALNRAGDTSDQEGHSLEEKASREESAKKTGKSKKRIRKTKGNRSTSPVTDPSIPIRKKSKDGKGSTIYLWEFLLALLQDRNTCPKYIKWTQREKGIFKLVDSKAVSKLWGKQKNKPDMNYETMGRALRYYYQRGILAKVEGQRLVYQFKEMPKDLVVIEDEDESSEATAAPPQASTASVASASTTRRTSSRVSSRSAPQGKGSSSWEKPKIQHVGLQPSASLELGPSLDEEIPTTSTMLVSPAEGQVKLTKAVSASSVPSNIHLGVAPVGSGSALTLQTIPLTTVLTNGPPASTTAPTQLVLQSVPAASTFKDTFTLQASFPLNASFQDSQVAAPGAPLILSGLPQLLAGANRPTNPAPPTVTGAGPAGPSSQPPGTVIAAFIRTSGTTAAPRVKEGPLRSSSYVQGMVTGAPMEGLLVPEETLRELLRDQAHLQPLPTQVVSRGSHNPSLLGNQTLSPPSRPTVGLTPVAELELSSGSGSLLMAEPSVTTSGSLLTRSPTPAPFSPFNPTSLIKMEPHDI
# Method in brief: as §1
sequence,measurement,setting,value
GCTGGT,binding signal,[1],"1.23 fold enrichment (6-mer frequency, TF over GST control)"
same,binding signal,[2],"1.15 fold enrichment (6-mer frequency, TF over GST control)"
same,binding signal,[3],"1.28 fold enrichment (6-mer frequency, TF over GST control)"
same,binding signal,[4],"1.04 fold enrichment (6-mer frequency, TF over GST control)"
same,binding signal,[5],"1.2 fold enrichment (6-mer frequency, TF over GST control)"
same,binding signal,[6],"1.18 fold enrichment (6-mer frequency, TF over GST control)"
same,binding signal,[7],"1.19 fold enrichment (6-mer frequency, TF over GST control)"
same,binding signal,[8],"1.08 fold enrichment (6-mer frequency, TF over GST control)"
same,binding signal,[9],"1.11 fold enrichment (6-mer frequency, TF over GST control)"
